Assay results as given in the supplement of paper PMC3334620.
In all, about 33,000 sequences were measured (“E-score (-0.5 to 0.5)”: median about -0.035, highest 2% from about 0.35 on). This is one part of a sample in which the highest values are shown more often than they occur.

Biological target: T1, Pdr3 (UniProt P33200)
T1 sequence: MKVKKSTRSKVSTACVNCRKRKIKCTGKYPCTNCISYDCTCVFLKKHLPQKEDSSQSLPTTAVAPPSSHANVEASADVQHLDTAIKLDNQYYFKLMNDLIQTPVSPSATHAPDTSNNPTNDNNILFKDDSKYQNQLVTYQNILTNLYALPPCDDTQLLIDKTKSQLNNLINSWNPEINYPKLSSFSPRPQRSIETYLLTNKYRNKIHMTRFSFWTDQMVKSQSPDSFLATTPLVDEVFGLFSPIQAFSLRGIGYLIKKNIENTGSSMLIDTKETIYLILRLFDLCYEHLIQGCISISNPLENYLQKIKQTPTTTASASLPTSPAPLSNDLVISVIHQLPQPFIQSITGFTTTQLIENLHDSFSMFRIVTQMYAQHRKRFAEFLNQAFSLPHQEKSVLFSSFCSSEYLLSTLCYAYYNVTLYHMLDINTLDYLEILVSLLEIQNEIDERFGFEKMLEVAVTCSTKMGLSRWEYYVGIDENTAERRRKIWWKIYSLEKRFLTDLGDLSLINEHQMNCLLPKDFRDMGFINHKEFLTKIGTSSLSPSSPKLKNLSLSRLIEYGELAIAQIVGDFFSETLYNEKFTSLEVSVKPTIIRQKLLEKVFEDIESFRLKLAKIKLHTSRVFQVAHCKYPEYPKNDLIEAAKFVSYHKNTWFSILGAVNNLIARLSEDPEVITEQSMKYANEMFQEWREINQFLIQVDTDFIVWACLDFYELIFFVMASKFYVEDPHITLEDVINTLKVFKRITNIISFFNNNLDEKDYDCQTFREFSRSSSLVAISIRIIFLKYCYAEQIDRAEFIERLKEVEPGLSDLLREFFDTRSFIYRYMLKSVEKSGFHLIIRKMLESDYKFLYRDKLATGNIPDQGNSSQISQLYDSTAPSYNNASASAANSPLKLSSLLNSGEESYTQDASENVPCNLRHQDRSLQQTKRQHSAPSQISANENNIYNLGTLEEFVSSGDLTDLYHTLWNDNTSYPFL
Assay: PBM E-score (8-mer binding enrichment) (E-score (-0.5 to 0.5)); higher = stronger / more preferred TF binding
Details: protein concentration: 200 nM; construct: GST-full length
Summary of the method: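 PURExpress in vitro transcription/translation supplied GST-tagged yeast transcription factors, either full-length or DNA-binding domain. Applied at about 100-200 nM to universal all-10-mer Agilent arrays double-stranded by primer extension, the bound protein was detected with fluorescent anti-GST. E-scores, modified Wilcoxon-Mann-Whitney statistics, were given by the Universal PBM Analysis Suite to ungapped eight-base words pooled with their reverse complements after masliner normalisation.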

Sequence	PBM E-score
ACGAGCCG	0.134
AGGAAGTC	-0.162
CTTGACAC	-0.222
GATGAAAC	0.0428
AGGCATTA	-0.12
ATCGGAGC	0.275
CCGGCACC	0.369
CGCGGTAA	0.36
GTCCGCAA	0.259
CGCCGGCC	0.32
CGTTAGAG	-0.0371
AACTGCGC	-0.146
GCGCGGAC	0.305
GATTCCAA	-0.0548
CAGCGGAG	0.274
GCGGCCGC	0.35
ACGGATTA	0.217
CCGTCACG	0.238
AACCGGGG	0.199
ACCGGCAC	0.192
CGTCGACC	0.0668
ATGTCTAG	-0.064
CGGCGGCA	0.226
ACGTGAGT	-0.0439
ATTCGGAG	0.2

Sequence	PBM E-score
ATAACGCG	0.168
AGTCCGGC	0.216
AGATCCGG	0.362
GTGCCTAA	-0.288
CTTCGGTA	-0.0957
CCCGACCA	0.155
AACGGGAA	0.354
ATTTCCGG	0.456
GGGCGTAC	-0.00965
ATTCCTGC	0.221
CATACGGC	0.143
CGGAATCC	0.461
ACCCGGAG	0.38
CTCGGGAA	0.301
ATTCCTGG	0.0168
AATCCGGA	0.455
AGGCAGCC	0.0506
ACGGGGAA	0.204
GTAAAAAC	-0.132
ATCCGCAG	0.316
GACAGAAC	0.0194
CTCGGCAG	0.219
CATACGGA	0.359
GCGTTGCC	0.126
CTCCCGCA	0.145

Sequence	PBM E-score
CAATCCCA	-0.105
CCTTTCCC	0.235
AGGAAAAC	0.0846
GCGAGAAA	-0.0403
ACGCCTGA	-0.148
AGCCGGGC	0.137
TTCCGAAA	0.41
TCCATGGA	0.423
CAATCCGG	0.394
ACGGAGCG	0.337
CCACCACC	-0.0836
AGACGGAG	0.216
ATTCCGTC	0.42
ATTCCAGA	0.0594
GGAACTCC	0.366
GACGCGGC	0.0937
CCCGGCCG	0.357
ACATATCT	0.0252
GGCCGGCA	0.367
CAGAAATC	-0.108
CGACCTCC	0.208
AGGCATTG	-0.0729
AACCGGCA	0.158
ACGCCCCG	0.181
AAGGTCAC	-0.213

Sequence	PBM E-score
CTCGGATA	0.273
CTTCCCGA	0.291
CCGAATCC	0.336
TACCGGAA	0.44
CCAGGAAA	-0.0248
CTCCGTTA	0.216
CCGTCGGC	0.285
AGAAGGTA	-0.0743
CCGGAACA	0.471
GGGAACCA	-0.0124
CAGTCTGC	-0.173
AGCGGATA	0.3
CAGAAACG	0.0256
ACCGCGGC	0.399
CCGTTCCC	0.253
GGGAACTA	0.0485
AGCGGACT	-0.0134
AAGGAAGA	-0.2
AAAACGGA	0.314
AGGAAATA	0.121
ACGACGGA	0.328
ACAATGCA	0.0617
CTGCGGAA	0.357
TCCAAGGA	-0.00825
ACGGAAAG	0.44

Sequence	PBM E-score
CGGGAAAA	0.221
CTTTCTAC	-0.16
CGGCGAGA	0.0811
GTCCGAAA	0.264
AACCCGGT	0.258
TGCCGTAA	-0.187
ACCTCCGG	0.402
ACGGAACC	0.487
CGTATTTA	0.164
CCTTCCTC	-0.201
CACGCGTG	0.283
AGGAATTC	-0.00951
AAGCCCGC	0.213
GCAACGGC	0.152
CCTTCCGC	0.38
AGTTCCCA	0.16
GTCCGGAA	0.457
GTCCGGCA	0.295
ACTGTGAG	-0.0549
GCGGATTA	0.204
AGGATATC	-0.0388
TCGATAGA	-0.125
CCCGGCGC	0.26
GCCGTGGA	0.258
AGAGAAGG	-0.0862

Sequence	PBM E-score
ACGAGGCA	-0.211
GTTACCCA	-0.159
GGCGGATA	0.287
AACAGATC	-0.0307
GTCCGGGA	0.353
TACTGATA	0.0935
CCTTGTGA	-0.0319
ATCGGGGG	0.0408
ATTACACA	-0.0105
AAGCATCT	-0.243
ACGTCGGA	0.175
CCTCCGTA	0.222
ACATCCGG	0.378
CTCCACGA	-0.144
CCGCCGTC	0.168
AGATCCGC	0.351
CGCCTCCG	0.295
GGGAAAAC	0.0253
AAGGAAGT	0.0783
ATGCCGGA	0.405
AAGCTATT	-0.112
AACCTAGA	0.11
CCGGCAGC	0.362
GCATCCTA	0.00911
GATCGGAC	0.362

Sequence	PBM E-score
GGGAACAC	0.183
GATCCCGA	0.317
ATTTCCCA	0.0046
CTCCGGAC	0.382
CTCTATGC	-0.0609
CATCCCCC	0.0287
AATCCGCC	0.17
CCCTTCCA	-0.00559
GTTCCGCA	0.462
CCAGACCG	0.0829
ATCCCAGG	0.113
ATGGAAGC	0.179
GCTATTCA	0.0956
AGAGCATC	-0.0714
AATAGGCG	0.313
GTTCGGGA	0.233
CAAACGGA	0.37
CCTGGCCA	-0.107
ACCCTCGG	0.156
CCGGGACC	0.413
TCGGGACA	0.167
TCGGCCGA	0.377
